These results are taken from PubChem BioAssay (Tox21).

Unmarked numbers belong to inactive results. Inconclusive results are not listed. Active and inactive are the calls of the source. Unless noted, calls come from the whole dose curve.

The nature of assay [1]: qHTS assay to identify small molecule agonists of the sonic hedgehog signaling (Shh) pathway (AID 1259368).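 Note: NIH/3T3-derived 3T3Gli1-Luc cells carrying a stable Gli1-driven firefly luciferase reporter; series mostly up to about 92 µM; nearly all actives have a fitted effect of over 15% in size.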 An outline of the steps:
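Cells of a mouse NIH/3T3 clone stably expressing luciferase under the Gli1 transcriptional response element are exposed to test chemicals for 24 hr at 37 C. Pathway activation is detected as a rise in luminescence.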
(In general: Quantitative high-throughput screening tests each substance at several concentrations.)

Assay [2] is described as follows: qHTS assay to identify small molecule antagonists of the sonic hedgehog signaling (Shh) pathway (AID 1259369). Note: nearly all actives have a fitted effect of over 45% in size. Note: potency is the fitted concentration of half-maximal effect. An outline of the steps:
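Cells are plated and held 4hr at 37 C, compounds (DMSO) are pinned in, conditioned medium is added to stimulate the pathway, and after 24hr luciferase reagent is added for 30min before luminescence is read.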

Assay [3] can be described thus: qHTS assay to identify small molecule agonists of the androgen receptor (AR) signaling pathway in the presence of an antagonist - cell viability counter screen (AID 1259379; active = well fitted curve in the direction sought with a large enough effect in the repeat runs; an effect the other way counts as inactive or inconclusive;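 note: MDA-kb2 human breast cancer cells carrying an MMTV luciferase reporter; series mostly up to about 92 µM; nearly all actives have a fitted effect of over 25% in size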). An outline of the steps: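 Cytotoxicity is assessed by CellTiter-Fluor in MDA-kb2 cells carrying an MMTV-driven luciferase reporter. Cells receive 3.0uM nilutamide plus compounds at 15 concentrations and incubate 16 hr at 37C without CO2 before fluorescence reading.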

The nature of assay [4]: qHTS assay to identify small molecule agonists of the estrogen receptor beta (ER-beta) signaling pathway - cell viability counter screen (AID 1259380; active = well fitted curve in the direction sought with a large enough effect in the repeat runs; an effect the other way counts as inactive or inconclusive; note: nearly all actives have a fitted effect of over 30% in size; note: potency is the fitted concentration of half-maximal effect). The method in brief:
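Cytotoxicity is measured in parallel with the reporter screen: after 16 hr compound exposure at 37C and a 2 hr LiveBLAzer step, CellTiter-Glo is added to the same ER-beta-UAS-bla HEK293T wells and luminescence read after 30 min.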

Assay [5] addresses Androgen receptor (Homo sapiens) (UniProt P10275). Nature of the assay: qHTS assay to identify small molecule agonists of the androgen receptor (AR) signaling pathway in the presence of an antagonist (AID 1259381). Note: nearly all actives have a fitted effect of over 15% in size. The method in brief:
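Agonist-mode confirmation screen: human MDA-kb2 cells stably expressing luciferase under an MMTV promoter bearing AR and GR response elements, co-treated with 3.0uM nilutamide (final). Luminescence measured after 16hr compound incubation.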

The nature of assay [6]: qHTS assay to identify small molecule antagonists of the estrogen receptor beta (ER-beta) signaling pathway - cell viability counter screen (AID 1259382; active = well fitted curve in the direction sought with a large enough effect in the repeat runs; an effect the other way counts as inactive or inconclusive; note: series mostly up to about 92 µM; nearly all actives have a fitted effect of over 55% in size). The method in brief: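 Cytotoxicity counter screen multiplexed with the beta-lactamase antagonist assay: GripTite HEK293T ER-beta-bla cells were treated 16 hr with test chemicals in the presence of 1nM 17-beta-estradiol, and viability was measured by CellTiter-Glo.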

Assay [7] addresses Estrogen receptor (Homo sapiens) (UniProt P03372). In words: qHTS assay to identify small molecule agonists of the estrogen receptor alpha (ER-alpha) signaling pathway in the presence of an antagonist (AID 1259383). Note: top concentration of the series differs between compounds; nearly all actives have a fitted effect of over 15% in size. An outline of the steps: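 Agonist-mode confirmation in the presence of the ER antagonist ICI-182,780 at 10.0nM final. Breast-derived VM7Luc4E2 reporter cells were exposed to compounds for 22hr, and ERE-driven luciferase was quantified by luminescence.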

The nature of assay [8]: qHTS assay to identify small molecule agonists or antagonists of the thyroid stimulating hormone receptor (TSHR) signaling pathway - wild type cell line counter screen (AID 1259384). An outline of the steps:
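Wild-type Hek293 cells, 800/well, 18 h at 37C, then compound with Ro20-1724 for 30 min RT. cAMP by HTRF (cAMP-d2/anti-cAMP cryptate), 1 h RT, fluorescence read. 15 concentrations, triplicates.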

For assay [9], the target named is Thyrotropin receptor (Homo sapiens) (UniProt P16473). Nature of the assay: qHTS assay to identify small molecule antagonists of the thyroid stimulating hormone receptor (TSHR) signaling pathway (AID 1259385). Note: nearly all actives have a fitted effect of over 20% in size. An outline of the steps:
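TSHR-HEK293 cells (800/well) plated 18 h, then compounds with Ro20-1724 and TSH at 1.5 ng/mL final, 30 min at room temperature. cAMP quantified by HTRF (cAMP-d2/anti-cAMP-cryptate, 1 h); 15 concentrations in triplicate.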

A short description of assay [10]: qHTS assay to identify small molecule agonists of the estrogen receptor alpha (ER-alpha) signaling pathway in the presence of an antagonist - cell viability counter screen (AID 1259386; active = well fitted curve in the direction sought with a large enough effect in the repeat runs; an effect the other way counts as inactive or inconclusive;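 note: series mostly up to about 92 µM; cells exposed to compounds for 22 h at 37 °C before the viability read; nearly all actives have a fitted effect of over 30% in size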). An outline of the steps: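 Cytotoxicity was measured in parallel with the ERE-luciferase agonist screen, in the same wells. The cells were VM7Luc4E2, which endogenously express ER-alpha, and treatment was with compounds plus 10.0nM ICI-182,780 for 22hr.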

For assay [11], the target named is Progesterone receptor (Homo sapiens) (UniProt P06401). Nature of the assay: qHTS assay to identify small molecule agonists of the progesterone receptor (PR) signaling pathway (AID 1346784). Note: nearly all actives have a fitted effect of over 30% in size. The method in brief:
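HEK 293T PR-UAS-bla reporter cells, 2% charcoal-stripped FBS; 6 hr settle at 37C/5% CO2, compound (DMSO) 16 hr, LiveBLAzer B/G FRET substrate 2 hr RT, fluorescence intensity read.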

Assay [12] has the same target. In words: qHTS assay to identify small molecule antagonists of the progesterone receptor (PR) signaling pathway (AID 1346795; active = well fitted inhibition curve with a large enough effect in the signal ratio in the repeat runs, not every such curve was filed as active; the % refers to the signal ratio). The method in brief: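 Beta-lactamase reporter, HEK293T PR-UAS-bla line; 2% charcoal-stripped FBS; 6 hr pre-incubation, 37C/5% CO2. Compound + R5020 1 nM final, 16 hr. LiveBLAzer B/G FRET substrate, 2 hr RT; fluorescence intensity read.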

Assay [13] is described as follows: qHTS assay to identify small molecule antagonists of the progesterone receptor (PR) signaling pathway - cell viability counter screen (AID 1346798; active = well fitted curve in the direction sought with a large enough effect in the repeat runs; an effect the other way counts as inactive or inconclusive; note: series mostly up to about 92 µM; nearly all actives have a fitted effect of over 50% in size). The method in brief: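 Luminescence readout (CellTiter-Glo, 30 min, RT) of viability in PR-UAS-bla HEK293T cells exposed to compound and R5020 agonist for 16 hr at 37C, 5% CO2; run in the same wells as the beta-lactamase reporter read.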

Assay [14] can be described thus: qHTS assay to identify small molecule agonists of the progesterone receptor (PR) signaling pathway - cell viability counter screen (AID 1346799). Note: nearly all actives have a fitted effect of over 45% in size. An outline of the steps: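 HEK293T PR-UAS-bla, 3,000 cells/well, 2% charcoal-stripped FBS; 6 h settle, compound 16 h at 37C/5% CO2; LiveBLAzer 2 h RT, then CellTiter-Glo 30 min RT, luminescence read.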
Assay [15] can be described thus: qHTS assay to identify small molecule antagonists of the TGF-beta/Smad signaling pathway - cell viability counter screen (AID 1346824; active = well fitted curve in the direction sought with a large enough effect in the repeat runs; an effect the other way counts as inactive or inconclusive; note: nearly all actives have a fitted effect of over 50% in size). An outline of the steps:
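SBE-bla HEK 293T cells, incubated overnight, then compound plus 0.25 ng/mL TGF-beta1 (stock added) for 5 hr at 37 C. Viability was read in the same wells by CellTiter-Glo luminescence after 30 min at room temperature.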

Assay [16] can be described thus: qHTS assay to identify small molecule agonists of the TGF-beta/Smad signaling pathway - cell viability counter screen (AID 1346829; active = well fitted curve in the direction sought with a large enough effect in the repeat runs; an effect the other way counts as inactive or inconclusive; note: top concentration of the series differs between compounds; nearly all actives have a fitted effect of over 45% in size). An outline of the steps:
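Compound-treated SBE-bla HEK 293T cells (5 hr, 37 C) were assessed for viability with CellTiter-Glo in parallel with the reporter read.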

The nature of assay [17]: qHTS assay to identify small molecule agonists of the TGF-beta/Smad signaling pathway (AID 1346859; active = well fitted activation curve with a large enough effect in the signal ratio in the repeat runs, not every such curve was filed as active; the % refers to the signal ratio; note: series mostly up to about 77 µM). An outline of the steps:
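Read-out: fluorescence at 460 and 530 nm (405 nm excitation) after a 2 hr room-temperature incubation with beta-lactamase FRET substrate. SBE-bla HEK 293T cells had been treated with test compounds for 5 hr at 37 C.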

The target of assay [18] is Thyrotropin-releasing hormone receptor (Homo sapiens) (UniProt P34981). In words: qHTS assay to identify small molecule antagonists of the thyrotropin-releasing hormone receptor (TRHR) signaling pathway (AID 1346877; active = well fitted inhibition curve with a large enough effect in the repeat runs, not every such curve was filed as active; note: series mostly up to about 51 µM). An outline of the steps:
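Antagonism is measured as suppression of the calcium response to 1 nM TRH in TRHR-HEK293 cells that have been dye-loaded for 2 h at 37 °C after overnight plating. Each compound is tested at 15 concentrations in triplicate.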

Assay [19] concerns the target Estrogen receptor beta (Homo sapiens) (UniProt Q92731). In words: qHTS assay to identify small molecule antagonists of the estrogen receptor beta (ER-beta) signaling pathway (AID 1259378; active = well fitted inhibition curve with a large enough effect in the signal ratio in the repeat runs, not every such curve was filed as active; the % refers to the signal ratio). An outline of the steps: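 ER-beta-UAS-bla HEK293T cells in 2% charcoal-stripped FBS medium treated with compound plus 1nM final 17-beta-estradiol for 16 hr at 37C. Beta-lactamase reporter read by FRET substrate fluorescence after 2 hours at room temperature.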

Chain of Thyrotropin receptor (Homo sapiens) (P16473 whole entry, looked up): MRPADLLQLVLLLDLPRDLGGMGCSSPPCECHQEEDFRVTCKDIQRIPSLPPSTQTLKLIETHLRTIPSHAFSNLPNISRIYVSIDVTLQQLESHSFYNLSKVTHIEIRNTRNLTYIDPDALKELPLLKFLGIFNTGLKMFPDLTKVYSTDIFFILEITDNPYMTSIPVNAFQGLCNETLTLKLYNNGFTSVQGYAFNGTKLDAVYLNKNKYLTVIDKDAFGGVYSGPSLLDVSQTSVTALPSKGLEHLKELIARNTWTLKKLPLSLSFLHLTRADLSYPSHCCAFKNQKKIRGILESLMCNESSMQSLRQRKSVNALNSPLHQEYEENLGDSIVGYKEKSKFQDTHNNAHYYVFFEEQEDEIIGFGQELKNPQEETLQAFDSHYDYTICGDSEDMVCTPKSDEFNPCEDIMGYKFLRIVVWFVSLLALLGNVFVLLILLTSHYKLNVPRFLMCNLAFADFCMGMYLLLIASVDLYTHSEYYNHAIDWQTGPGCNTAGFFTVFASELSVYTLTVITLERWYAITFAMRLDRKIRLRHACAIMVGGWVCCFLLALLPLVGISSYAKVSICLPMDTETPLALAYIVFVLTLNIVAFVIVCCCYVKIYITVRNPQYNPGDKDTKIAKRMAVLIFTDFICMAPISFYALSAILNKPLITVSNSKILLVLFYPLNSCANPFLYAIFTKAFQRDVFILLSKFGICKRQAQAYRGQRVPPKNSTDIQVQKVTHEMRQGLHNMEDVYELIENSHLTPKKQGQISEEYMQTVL
Chain of Progesterone receptor (Homo sapiens) (P06401 whole entry, looked up): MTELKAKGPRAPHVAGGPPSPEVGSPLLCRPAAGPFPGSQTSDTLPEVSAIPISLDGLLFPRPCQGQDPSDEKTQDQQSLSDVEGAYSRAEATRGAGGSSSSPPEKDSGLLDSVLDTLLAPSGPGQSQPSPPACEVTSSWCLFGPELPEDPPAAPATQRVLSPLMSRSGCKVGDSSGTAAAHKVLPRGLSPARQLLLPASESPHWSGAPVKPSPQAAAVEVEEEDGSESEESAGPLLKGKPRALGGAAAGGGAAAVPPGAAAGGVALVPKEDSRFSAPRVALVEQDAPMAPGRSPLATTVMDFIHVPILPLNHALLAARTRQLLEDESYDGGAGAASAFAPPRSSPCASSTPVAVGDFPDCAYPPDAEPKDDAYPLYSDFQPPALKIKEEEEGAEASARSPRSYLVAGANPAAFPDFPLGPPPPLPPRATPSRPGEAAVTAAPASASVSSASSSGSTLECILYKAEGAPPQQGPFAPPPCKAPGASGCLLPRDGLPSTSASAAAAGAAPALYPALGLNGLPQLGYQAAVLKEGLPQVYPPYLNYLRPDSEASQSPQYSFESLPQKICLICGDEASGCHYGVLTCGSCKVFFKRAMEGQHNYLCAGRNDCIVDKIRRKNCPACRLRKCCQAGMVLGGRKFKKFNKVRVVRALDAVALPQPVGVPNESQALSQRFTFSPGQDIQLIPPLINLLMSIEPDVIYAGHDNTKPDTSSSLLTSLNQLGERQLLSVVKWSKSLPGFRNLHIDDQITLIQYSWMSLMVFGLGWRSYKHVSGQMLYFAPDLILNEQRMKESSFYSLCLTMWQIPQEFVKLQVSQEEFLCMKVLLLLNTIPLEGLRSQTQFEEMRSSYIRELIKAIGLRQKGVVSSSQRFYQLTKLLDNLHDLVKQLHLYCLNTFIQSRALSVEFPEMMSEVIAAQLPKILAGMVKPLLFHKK
Chain of Thyrotropin-releasing hormone receptor (Homo sapiens) (P34981 whole entry, looked up): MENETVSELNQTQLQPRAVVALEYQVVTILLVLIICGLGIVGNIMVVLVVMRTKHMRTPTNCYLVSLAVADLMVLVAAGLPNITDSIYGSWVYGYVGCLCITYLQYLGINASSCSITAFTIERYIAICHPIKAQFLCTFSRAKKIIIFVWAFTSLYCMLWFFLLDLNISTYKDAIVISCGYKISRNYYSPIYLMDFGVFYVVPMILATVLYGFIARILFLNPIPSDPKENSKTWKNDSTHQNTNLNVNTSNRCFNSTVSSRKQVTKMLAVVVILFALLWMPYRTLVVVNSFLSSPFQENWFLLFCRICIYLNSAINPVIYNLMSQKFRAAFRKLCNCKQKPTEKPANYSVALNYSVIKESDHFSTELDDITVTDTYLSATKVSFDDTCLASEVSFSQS
Chain of Androgen receptor (Homo sapiens) (P10275 whole entry, looked up): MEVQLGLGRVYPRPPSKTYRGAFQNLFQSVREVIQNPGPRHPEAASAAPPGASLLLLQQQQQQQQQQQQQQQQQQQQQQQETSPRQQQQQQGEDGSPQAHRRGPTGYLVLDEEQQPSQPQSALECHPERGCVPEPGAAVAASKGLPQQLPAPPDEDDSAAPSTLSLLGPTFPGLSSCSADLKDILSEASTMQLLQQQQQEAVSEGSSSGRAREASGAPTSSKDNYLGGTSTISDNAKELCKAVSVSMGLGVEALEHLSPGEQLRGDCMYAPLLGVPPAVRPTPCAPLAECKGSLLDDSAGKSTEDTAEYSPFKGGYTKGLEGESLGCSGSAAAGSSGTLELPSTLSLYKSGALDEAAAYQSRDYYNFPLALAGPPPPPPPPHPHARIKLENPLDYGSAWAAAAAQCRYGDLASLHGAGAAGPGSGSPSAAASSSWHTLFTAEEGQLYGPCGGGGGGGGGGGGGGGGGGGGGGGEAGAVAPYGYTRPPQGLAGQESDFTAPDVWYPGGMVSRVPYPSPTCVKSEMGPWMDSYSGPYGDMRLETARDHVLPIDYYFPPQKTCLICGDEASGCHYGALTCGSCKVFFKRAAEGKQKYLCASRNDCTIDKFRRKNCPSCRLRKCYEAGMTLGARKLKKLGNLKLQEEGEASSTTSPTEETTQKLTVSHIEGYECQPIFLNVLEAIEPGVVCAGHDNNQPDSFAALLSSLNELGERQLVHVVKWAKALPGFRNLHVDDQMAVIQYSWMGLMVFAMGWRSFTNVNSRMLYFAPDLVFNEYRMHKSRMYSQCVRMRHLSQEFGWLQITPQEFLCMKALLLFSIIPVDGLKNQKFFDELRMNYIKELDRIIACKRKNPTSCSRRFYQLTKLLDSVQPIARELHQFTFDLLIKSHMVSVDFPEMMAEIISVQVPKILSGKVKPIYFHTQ
Chain of Estrogen receptor (Homo sapiens) (P03372 whole entry, looked up): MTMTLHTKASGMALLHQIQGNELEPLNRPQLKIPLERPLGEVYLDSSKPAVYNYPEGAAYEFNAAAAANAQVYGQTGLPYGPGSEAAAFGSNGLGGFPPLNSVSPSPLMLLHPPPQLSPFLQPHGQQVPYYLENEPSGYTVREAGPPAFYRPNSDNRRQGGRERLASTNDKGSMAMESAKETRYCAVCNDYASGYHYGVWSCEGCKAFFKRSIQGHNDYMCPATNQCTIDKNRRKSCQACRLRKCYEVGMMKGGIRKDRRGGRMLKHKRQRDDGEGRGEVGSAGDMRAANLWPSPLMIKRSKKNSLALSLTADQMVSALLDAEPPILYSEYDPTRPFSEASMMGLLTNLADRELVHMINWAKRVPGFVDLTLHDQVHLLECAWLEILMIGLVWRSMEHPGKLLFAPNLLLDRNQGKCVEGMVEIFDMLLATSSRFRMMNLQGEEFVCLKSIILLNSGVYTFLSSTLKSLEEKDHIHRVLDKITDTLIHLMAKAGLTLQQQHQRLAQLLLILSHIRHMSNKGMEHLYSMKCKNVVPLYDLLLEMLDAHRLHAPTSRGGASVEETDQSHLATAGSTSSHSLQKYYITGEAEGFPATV
Chain of Estrogen receptor beta (Homo sapiens) (Q92731 whole entry, looked up): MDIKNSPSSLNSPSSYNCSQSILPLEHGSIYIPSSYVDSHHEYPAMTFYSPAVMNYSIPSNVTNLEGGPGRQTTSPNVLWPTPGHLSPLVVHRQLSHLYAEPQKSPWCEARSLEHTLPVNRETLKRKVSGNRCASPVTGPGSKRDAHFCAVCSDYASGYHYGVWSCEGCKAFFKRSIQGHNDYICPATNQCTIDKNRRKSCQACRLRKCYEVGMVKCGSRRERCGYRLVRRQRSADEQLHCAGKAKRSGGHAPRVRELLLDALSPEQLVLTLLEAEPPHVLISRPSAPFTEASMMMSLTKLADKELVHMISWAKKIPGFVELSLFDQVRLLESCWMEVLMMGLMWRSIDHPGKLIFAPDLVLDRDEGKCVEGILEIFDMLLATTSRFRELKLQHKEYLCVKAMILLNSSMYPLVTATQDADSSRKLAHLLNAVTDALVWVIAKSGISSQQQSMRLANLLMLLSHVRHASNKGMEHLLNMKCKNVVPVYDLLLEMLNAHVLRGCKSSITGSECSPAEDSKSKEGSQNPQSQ

In the case of `C/C(=N/NC(=O)c1ccncc1)C(=O)O`, the Potency result in [1], in assay [2], in assay [3], in [4], in assay [5] and in [6] was “inactive” each time. The Potency result in [7], in [9], in [10], in [11], in assay [12] and in [13] was “inactive” throughout. The Potency entry in assay [14] is “inactive”. Further, the result in [8], in assay [15], in [16] and in assay [17] was inactive.

`C[Si]1(C)O[Si](C)(C)O[Si](C)(C)O1`: the Potency result in assay [1], in [2], in assay [3], in assay [4], in assay [5] and in assay [6] was “inactive” in each case. Moreover, the Potency result in assay [9], in assay [10], in assay [11], in [12], in assay [13] and in assay [14] was “inactive” each time. Besides, the outcome in assay [8], in [16], in [17] and in [18] was inactive.

Turning to `CNC(=O)N(c1ccccc1)c1ccccc1`, the Potency entry in assay [1], in [3], in [4], in assay [5], in [6] and in [7] was “inactive” in each case. In addition, the Potency entry in assay [9], in [10], in assay [11], in assay [12], in assay [13] and in assay [14] was “inactive” in each case. Moreover, in assay [2], the Potency was 6.89 µM (active). Besides, the call in assay [8], in assay [15], in assay [16], in assay [17] and in assay [18] was inactive.

In the case of `CCCc1c(OCCCOc2ccc(OCC(=O)O)cc2)ccc(C(C)=O)c1O`, the Potency entry in [1], in assay [2], in [3], in assay [5], in assay [7] and in [9] was “inactive” throughout. The Potency entry in assay [10], in [11] and in assay [14] was “inactive” in each case. Moreover, the Potency in assay [4] was 17.2 µM (active). Further, the result in [8] and in assay [16] was inactive.

With `COCC(O)CO` (stereo not given), the Potency result in assay [1], in [2], in assay [3], in [4], in assay [6] and in [7] was “inactive” each time. Besides, the Potency result in assay [9], in assay [10], in assay [11], in assay [12], in [13] and in [14] was “inactive” each time. For the same molecule, the outcome in [8], in [15], in assay [16], in assay [17] and in assay [18] was inactive.

As to `CC(C)CCCCCOC(=O)CCCCC(=O)OCCCCCC(C)C`, the Potency entry in [1], in [2], in assay [19], in assay [3], in assay [6] and in assay [9] was “inactive” in each case. The Potency entry in [10], in assay [11], in [12], in [13] and in assay [14] was “inactive” throughout. Also, the molecule was classed as inactive in [8], in [15], in [16], in [17] and in assay [18].

Turning to `CCn1cc(C(=O)O)c(=O)c2cc(F)c(N3CCNCC3)nc21`, the Potency result in [1], in assay [2], in assay [19], in assay [3], in [6] and in assay [7] was “inactive” each time. The Potency result in [9], in [10], in [11], in assay [12], in assay [13] and in assay [14] was “inactive” in each case. The result in [8], in [16] and in assay [17] was inactive.

As for `CCC(C)(C)C1CCC(O)CC1` (stereo not given), the Potency entry in assay [1], in assay [2], in assay [3], in assay [4], in assay [6] and in assay [7] was “inactive” in each case. Besides, the Potency entry in [9], in assay [10], in [11], in assay [13] and in [14] was “inactive” each time. Further, the result in assay [8], in assay [16] and in assay [17] was inactive.
